Structures are written as SMILES. “And” between values parts separate entries of the source, which are not always exact repeats. Identical values can stand only once. A structure can be active in one record and inactive in another. The source made the active and inactive calls. How the source made its calls: active means hit-call score of the fitted dose curve at least 0.9, where 1 is the maximum; inactive means score below 0.9.

Read-out in test [1]: Tissue plasminogen activator (tPA), PLAT (gene 5327)
Briefly: BSK_BE3C_tPA: BioMAP Diversity Plus: BE3C Assay for Tissue plasminogen activator (tPA) Biomarker Activity (AID 2283041).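 Further: tPA level quantified by ELISA one day after compound addition.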 Conditions: primary human bronchial epithelial cells; actives raise or lower the signal. An outline of the steps:
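Gain- or loss-of-signal in tPA, measured by ELISA, derived by bidirectional fitting against DMSO. Cells: human primary bronchial epithelial; read at 24 h after chemical dosing.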

Read-out in test [2]: Interleukin-8 (IL8), CXCL8 (gene 3576)
Briefly: BSK_CASM3C_IL8: BioMAP Diversity Plus: CASM3C Assay for Interleukin-8 (IL8) Biomarker Activity (AID 2283042).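 Further: IL-8 protein level quantified by ELISA.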 Conditions: primary human coronary artery smooth muscle cells; actives raise or lower the signal.

Read-out in test [3]: Human Leukocyte Antigen - DR isotype (HLADR), HLA-DRA (gene 3122)
Briefly: BSK_CASM3C_HLADR: BioMAP Diversity Plus: CASM3C Assay for Human Leukocyte Antigen - DR isotype (HLADR) Biomarker Activity (AID 2283043).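 Further: cell-surface HLA-DR protein level quantified by ELISA.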 Conditions: primary human coronary artery smooth muscle cells; actives raise or lower the signal.

Read-out in test [4]: Macrophage colony-stimulating factor (MCSF), CSF1 (gene 1435)
Description: BSK_CASM3C_MCSF: BioMAP Diversity Plus: CASM3C Assay for Macrophage colony-stimulating factor (MCSF) Biomarker Activity (AID 2283044).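 Further: M-CSF protein amount quantified by ELISA after 24 h exposure.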 Conditions: primary human coronary artery smooth muscle cells; actives raise or lower the signal.

Read-out in test [5]: Low-density lipoprotein receptor (LDLR), LDLR (gene 3949)
Briefly: BSK_CASM3C_LDLR: BioMAP Diversity Plus: CASM3C Assay for Low-density lipoprotein receptor (LDLR) Biomarker Activity (AID 2283045).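 Further: LDLR protein level on the cell surface quantified by ELISA.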 Conditions: primary human coronary artery smooth muscle cells; actives raise or lower the signal.

Read-out in test [6]: Monocyte Chemoattractant Protein-1 (MCP1), CCL2 (gene 6347)
Briefly: BSK_CASM3C_MCP1: BioMAP Diversity Plus: CASM3C Assay for Monocyte Chemoattractant Protein-1 (MCP1) Biomarker Activity (AID 2283046).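 Further: MCP-1 level quantified by ELISA 24 h after dosing.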 Conditions: primary human coronary artery smooth muscle cells; actives raise or lower the signal.

The nature of test [7]: BSK_CASM3C_Proliferation: Cell Proliferation Assessment in the BioMAP Diversity Plus: CASM3C Assay (AID 2283047).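 Further: sulforhodamine B total protein stain as relative cell number at 560 nm; sub-confluent cells exposed 48 h before staining; fitted both ways against DMSO so gain or loss of cell number.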 Conditions: primary human coronary artery smooth muscle cells.
Read-out in test [8]: Monokine induced gamma interferon (MIG), CXCL9 (gene 4283)
Description: BSK_CASM3C_MIG: BioMAP Diversity Plus: CASM3C Assay for Monokine induced gamma interferon (MIG) Biomarker Activity (AID 2283048).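 Further: MIG protein level measured by ELISA.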 Conditions: primary human coronary artery smooth muscle cells; actives raise or lower the signal.

Read-out in test [9]: serum amyloid A (SAA), SAA1 (gene 6288)
Description: BSK_CASM3C_SAA: BioMAP Diversity Plus: CASM3C Assay for serum amyloid A (SAA) Biomarker Activity (AID 2283049).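 Further: SAA protein level quantified by ELISA.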 Conditions: primary human coronary artery smooth muscle cells; actives raise or lower the signal.

A short description of test [10]: BSK_CASM3C_SRB: Viability Assessment in the BioMAP Diversity Plus: CASM3C Assay (AID 2283050).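 Further: total protein by SRB staining as cytotoxicity measure in parallel cultures; cells exposed to compound for 24 h.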 Conditions: primary human coronary artery smooth muscle cells.
Read-out in test [11]: Thrombomodulin, THBD (gene 7056)
Description: BSK_CASM3C_Thrombomodulin: BioMAP Diversity Plus: CASM3C Assay for Thrombomodulin Biomarker Activity (AID 2283051).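 Further: thrombomodulin protein level measured by ELISA 24 h after dosing.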 Conditions: primary human coronary artery smooth muscle cells; actives raise or lower the signal.

Read-out in test [12]: Tissue Factor, F3 (gene 2152)
Description: BSK_CASM3C_TissueFactor: BioMAP Diversity Plus: CASM3C Assay for Tissue Factor Biomarker Activity (AID 2283052).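 Further: cell surface tissue factor protein level read by ELISA.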 Conditions: primary human coronary artery smooth muscle cells; actives raise or lower the signal.

Read-out in test [13]: Interferon-gamma inducible Protein 10 (IP10), CXCL10 (gene 3627)
Briefly: BSK_hDFCGF_IP10: BioMAP Diversity Plus: hDFCGF Assay for Interferon-gamma inducible Protein 10 (IP10) Biomarker Activity (AID 2283053). Conditions: primary human foreskin fibroblasts; actives raise or lower the signal. A digest of the protocol:
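Cells: human dermal foreskin fibroblasts. Exposure: 24 h post-dosing. Detection: IP-10 ELISA, with values expressed against DMSO controls and fitted in both directions.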

Read-out in test [14]: Urokinase-type plasminogen activator receptor (uPAR), PLAUR (gene 5329)
Description: BSK_CASM3C_uPAR: BioMAP Diversity Plus: CASM3C Assay for Urokinase-type plasminogen activator receptor (uPAR) Biomarker Activity (AID 2283054).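 Further: cell-surface uPAR protein level quantified by ELISA.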 Conditions: primary human coronary artery smooth muscle cells; actives raise or lower the signal.

Read-out in test [15]: Vascular cell adhesion molecule 1 (VCAM1), VCAM1 (gene 7412)
Briefly: BSK_CASM3C_VCAM1: BioMAP Diversity Plus: CASM3C Assay for Vascular cell adhesion molecule 1 (VCAM1) Biomarker Activity (AID 2283055).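 Further: VCAM-1 protein level quantified by ELISA on the cells.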 Conditions: primary human coronary artery smooth muscle cells; actives raise or lower the signal.

Read-out in test [16]: Collagen III, COL3A1 (gene 1281)
Description: BSK_hDFCGF_CollagenIII: BioMAP Diversity Plus: hDFCGF Assay for Collagen III Biomarker Activity (AID 2283056). Conditions: primary human foreskin fibroblasts; actives raise or lower the signal. An outline of the steps: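 Human foreskin primary fibroblasts were exposed to test chemicals for 24 h, after which collagen III was quantified by ELISA. Activity was fitted bidirectionally against DMSO as negative control and baseline.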

Read-out in test [17]: Epidermal growth factor receptor (EGFR), EGFR (gene 1956)
Briefly: BSK_hDFCGF_EGFR: BioMAP Diversity Plus: hDFCGF Assay for Epidermal growth factor receptor (EGFR) Biomarker Activity (AID 2283057). Conditions: primary human foreskin fibroblasts; actives raise or lower the signal. An outline of the steps: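 Dosing human primary skin fibroblasts, then measuring surface EGFR by ELISA at 24 h, gives the endpoint; gains and losses relative to DMSO were fitted in both directions.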

Read-out in test [18]: Interleukin-8 (IL8), CXCL8 (gene 3576)
Briefly: BSK_hDFCGF_IL8: BioMAP Diversity Plus: hDFCGF Assay for Interleukin-8 (IL8) Biomarker Activity (AID 2283058). Conditions: primary human foreskin fibroblasts; actives raise or lower the signal. An outline of the steps: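 hDFCGF human dermal fibroblasts; 24 h chemical exposure; IL-8 by ELISA; bidirectional curve fit vs DMSO baseline; gain or loss of signal scored.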

Test [19] in a line: BSK_hDFCGF_Proliferation: Cell Proliferation Assessment in the BioMAP Diversity Plus: hDFCGF Assay (AID 2283059).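 Further: curves fitted for both rise and fall of signal versus DMSO baseline.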 Conditions: primary human foreskin fibroblasts. A digest of the protocol:
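Primary human foreskin fibroblasts, sub-confluent; […]; 10% TCA fix, 0.1% SRB stain, A560 total protein. Gain/loss fitted bidirectionally vs DMSO control.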

Read-out in test [20]: Macrophage colony-stimulating factor (MCSF), CSF1 (gene 1435)
Description: BSK_hDFCGF_MCSF: BioMAP Diversity Plus: hDFCGF Assay for Macrophage colony-stimulating factor (MCSF) Biomarker Activity (AID 2283060). Conditions: primary human foreskin fibroblasts; actives raise or lower the signal. An outline of the steps: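 Human foreskin primary fibroblasts were treated with test chemical for 24 h, and M-CSF was then measured by ELISA. Data were fitted bidirectionally against DMSO as the negative control and activity baseline.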

For the molecule `CCOC(=O)CCCCCCCCC(=O)OCC`, the result in test [1], in [2], in test [3], in [4], in [5] and in test [6] was inactive. The outcome in [7], in test [8], in test [9], in test [10], in test [11] and in test [12] was inactive. The result in test [13], in test [14], in test [15], in test [16], in test [17] and in [18] was inactive. Further, the result in test [19] and in [20] was inactive.

With `CC(C)CCCC(C)(C)O`, the result in test [1], in test [2], in test [3], in test [4], in test [5] and in test [6] was inactive. In addition, the outcome in test [7], in test [8], in test [9], in test [10], in test [11] and in [12] was inactive. Further, the outcome in test [13], in test [14], in test [15], in test [16], in test [17] and in test [18] was inactive. The result in [19] and in test [20] was inactive.

Regarding `CCCCCCCCCCCCS`, the outcome in [1], in test [2], in test [4], in test [5], in test [8] and in test [9] was inactive. Besides, the outcome in test [11], in [12] and in [17] was inactive. Further, the AC50 (in general, the concentration giving half of the maximal activity seen) in test [3] is 33.8 µM (active); in test [6], 3.97 µM (active); in test [7] it was 24.4 µM (active); in test [10] it was 28.5 µM (active); in [13], 11.3 µM (active); in [14], 30.3 µM (active). For the same molecule, the AC50 in test [15] was 6.76 µM (active); in test [16] it was 7.78 µM (active); in test [18] it was 20 µM (active); in [19] it was 3.2 µM (active); in test [20], 9.73 µM (active).

For the molecule `NC(=O)c1c(Cl)cccc1Cl`, the outcome in [1], in test [2], in test [3], in [4], in test [5] and in test [6] was inactive. Further, the result in test [7], in test [8], in [9], in test [10], in test [11] and in [12] was inactive. The outcome in [13], in test [14], in [15], in [16], in test [17] and in test [18] was inactive. In addition, the result in [19] and in test [20] was inactive.

`COc1ccccc1NC(=O)CC(C)=O`: the outcome in [1], in test [2], in test [3], in test [4], in [5] and in test [6] was inactive. Moreover, the outcome in test [7], in test [8], in [9], in test [10], in test [11] and in test [12] was inactive. Besides, the outcome in [13], in test [14], in test [15], in test [16], in test [17] and in test [18] was inactive. Also, the outcome in [19] and in test [20] was inactive.

As for `CCCCN(CCO)CCO`, the outcome in test [1], in test [2], in test [3], in [4], in test [5] and in test [6] was inactive. The outcome in test [7], in [8], in test [9], in test [10], in test [11] and in test [12] was inactive. Besides, the outcome in [13], in [14], in test [15], in test [16], in test [17] and in test [18] was inactive. Also, the outcome in [19] and in test [20] was inactive.

As for `OCC(F)(OC(F)(F)C(F)(OC(F)(F)C(F)(F)C(F)(F)F)C(F)(F)F)C(F)(F)F` (configuration not stated), the result in test [1], in [2], in test [3], in [4], in test [5] and in test [6] was inactive. Besides, the result in test [7], in test [8], in test [9], in test [10], in test [11] and in [12] was inactive. Further, the result in test [14], in test [15], in test [17] and in [18] was inactive. For the same molecule, the AC50 in test [13] is 2.4 µM (active) and 2.74 µM (active); in [16], 2.23 µM (active) and 1.98 µM (active); in test [17] it was 5.4 µM (active); in [18], 5.05 µM (active); in test [19] it was 4.48 µM (active) and 4.13 µM (active); in test [20], 2.34 µM (active) and 1.91 µM (active).

On to `C=C(C)C(=O)OCCC(F)(F)C(F)(F)C(F)(F)C(F)(F)C(F)(F)C(F)(F)C(F)(F)C(F)(F)F`, for which the outcome in test [1], in test [2], in test [3], in [4], in test [5] and in [6] was inactive. For the same molecule, the result in test [7], in [8], in test [9], in [10], in test [11] and in test [12] was inactive. For the same molecule, the result in test [13], in test [14], in [15], in test [16], in test [17] and in test [18] was inactive. Further, the result in [19] and in [20] was inactive.

Regarding `C#C[C@]1(O)CC[C@H]2[C@@H]3CCc4cc(O)ccc4[C@H]3CC[C@@]21C`, the result in test [1], in test [2], in test [3], in test [4], in test [8] and in [10] was inactive. For the same molecule, the outcome in [11], in test [12], in test [13], in test [14], in test [15] and in test [16] was inactive. Moreover, the outcome in test [17], in test [18] and in test [20] was inactive. In addition, the AC50 in [5] was 29.2 µM (active); in test [6] it was 2.14 µM (active); in [7], 7.37 µM (active); in [9] it was 0.935 µM (active); in [19], 7.35 µM (active).

On to `CC(C)Cc1ccc(C(C)C(=O)O)cc1` (configuration not stated), for which the outcome in [1], in [2], in test [3], in [4], in test [5] and in test [6] was inactive. In addition, the outcome in [8], in [9], in test [10], in test [12], in test [13] and in test [14] was inactive. Also, the outcome in [15], in test [17], in test [18], in [19] and in test [20] was inactive. Also, the AC50 was 0.2 µM (active) in test [7], 6.11 µM (active) in test [11] and 3.33 µM (active) in test [16].

On to `c1ccc2c(c1)-c1ccc3ccc4cccc5cc-2c1c3c45`, for which the outcome in test [1], in [2], in test [3], in test [4], in test [5] and in [6] was inactive. Moreover, the result in test [7], in test [8], in test [9], in [10], in test [11] and in test [12] was inactive. Also, the result in [13], in [14], in test [15], in test [16], in test [17] and in test [18] was inactive. The outcome in test [19] was inactive. In addition, the AC50 in test [20] is 0.0865 µM (active).
